# Measured values taken from the supplement of paper PMC6555819.
# Assays:
# Test in all cases: PBM binding z-score (relative to random genomic background probes); higher = stronger binding; sequences stand for … in GC…GCGATTGACAGCGTAGAATGAAGG
# [1] = test system: FXR:RXRa (NR concentration 270 nM, RXRa partner concentration 90 nM)
# In short: (§1)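 The probes on custom Agilent 4×180K protein-binding microarrays were double-stranded, with 34-nt variable regions bearing direct-repeat seeds, single-nucleotide variants, half-site ablations and random human genomic background sequences. Incubation lasted 1 h with ligand-free nuclear receptor dimers in PBS pH 7.4, 2% milk, 0.02% Triton X-100, 1 mM DTT, 0.2 mg/mL BSA and 0.4 mg/ml salmon testes DNA. Antibodies against each partner (one per run) detected bound dimers, and fluorescence scans were regression-normalized. Binding z-scores take the random background probes as reference.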
# [2] = test system: LXRa:RXRa (NR concentration 270 nM, RXRa partner concentration 90 nM)
# In short: as §1
# [3] = test system: LXRa homodimer (NR concentration 270 nM)
# In short: as §1
# [4] = test system: LXRb:RXRa (NR concentration 270 nM, RXRa partner concentration 90 nM)
# In short: as §1
# [5] = test system: LXRb homodimer (NR concentration 270 nM)
# In short: as §1
# [6] = test system: PPARa:RXRa (NR concentration 270 nM, RXRa partner concentration 90 nM)
# In short: as §1
# [7] = test system: PPARg:RXRa (NR concentration 180 nM, RXRa partner concentration 90 nM)
# In short: as §1
# [8] = test system: PPARg:RXRa 270nM:90nM, anti-RXR (NR concentration 270 nM, RXRa partner concentration 90 nM)
# In short: as §1
# [9] = test system: PPARg:RXRa 30nM:10nM, anti-RXR (NR concentration 30 nM, RXRa partner concentration 10 nM)
# In short: as §1
# [10] = test system: PPARg:RXRa 90nM:30nM, anti-RXR (NR concentration 90 nM, RXRa partner concentration 30 nM)
# In short: as §1
# [11] = test system: PPARg:RXRa DBDmut IVT, anti-RXR (DBD mutation: RXRa K156A/R161A, NR concentration 270 nM, RXRa partner concentration 90 nM)
# In short: as §1
# [12] = test system: PPARg:RXRa IVT, anti-PPARg (NR concentration 270 nM, RXRa partner concentration 90 nM)
# In short: as §1
# [13] = test system: PPARg DBDmut:RXRa IVT, anti-PPARg (DBD mutation: PPARg1 K132A/R137A, NR concentration 270 nM, RXRa partner concentration 90 nM)
# In short: as §1
# [14] = test system: PPARg DBDmut IVT, anti-PPARg (DBD mutation: PPARg1 K132A/R137A, NR concentration 270 nM)
# In short: as §1
# [15] = test system: PPARg homodimer (NR concentration 180 nM)
# In short: as §1
# [16] = test system: PXR:RXRa (NR concentration 270 nM, RXRa partner concentration 90 nM)
# In short: as §1
# [17] = test system: PXR homodimer (NR concentration 270 nM)
# In short: as §1
# [18] = test system: RARa:RXR (NR concentration 270 nM, RXRa partner concentration 90 nM)
# In short: as §1
# [19] = test system: RARa homodimer (NR concentration 270 nM)
# In short: as §1
# [20] = test system: RARb:RXRa (NR concentration 270 nM, RXRa partner concentration 90 nM)
# In short: as §1
Sequence,PBM binding z-score [1],PBM binding z-score [2],PBM binding z-score [3],PBM binding z-score [4],PBM binding z-score [5],PBM binding z-score [6],PBM binding z-score [7],PBM binding z-score [8],PBM binding z-score [9],PBM binding z-score [10],PBM binding z-score [11],PBM binding z-score [12],PBM binding z-score [13],PBM binding z-score [14],PBM binding z-score [15],PBM binding z-score [16],PBM binding z-score [17],PBM binding z-score [18],PBM binding z-score [19],PBM binding z-score [20]
AGAATGAGGTTAAGAGCAGGGAAACAGAATACAT,2.07,1.9,-0.281,1.52,-0.266,3.4,1.98,2.15,0.589,1.22,2.72,2.37,0.618,0.293,0.456,1.09,0.121,1.69,-0.0125,1.71
GCTCGTAGGACAAGGTCAGAGCTTTGTCCGTAGA,1.45,1.74,-0.722,1.25,-0.639,2.44,0.258,1.16,-0.473,0.455,0.0127,1.08,-1.37,-1.3,0.722,1.63,-0.493,2.13,-1.71,3.16
CATACAGGGTCTGCTAGGCCAGAGTAGGGACGGC,-0.237,-0.31,-0.443,-0.834,-0.599,-0.452,0.152,-0.899,-0.808,-0.386,-0.963,-0.162,-0.142,-0.562,0.266,-0.649,-0.0998,-0.482,0.212,0.183
CCTAGCAGGCCTGGGTCACTCAAGCATTTCGCTT,0.369,0.545,-0.474,0.861,-0.369,1.34,-0.336,0.314,-0.828,-0.485,0.171,0.217,-1.39,-1.28,0.279,0.53,-0.661,1.16,0.152,1.43
CCATACGGGTCAAGGTTATAGCACGGGTGGTACG,5.13,3.28,0.265,2.54,-0.237,4.84,4.87,4.32,1.07,3.23,1.2,3.15,0.543,-0.539,2.1,3.06,0.247,3.82,0.795,4.1
TCTAATTGGTCACGGAGGTCACACACGACGGGTA,3.62,4,2.74,3.75,1.6,4.35,4.51,5.01,4.41,5.06,2.78,4.04,1.67,1.69,3.37,4.81,1.7,4.76,2.23,4.2
ATCGAAAGGTCGATGGTGAGTATACCCACCCGAA,3.01,2.38,-0.15,1.83,0.391,3.29,1.48,1.85,0.714,1.02,-0.671,0.8,0.684,0.102,1.04,1.51,-0.361,2.18,0.322,3.03
TCAGACTGGTGAAGGTAACTCAGGTACGCAGTCG,-0.62,0.98,-0.387,0.192,-1.07,0.467,0.185,1.29,2.82,1.98,1.41,0.112,-0.324,-0.759,-0.234,0.0294,-0.386,0.305,-0.373,-0.0149
GAGACTGGGGCATCAGCAGGTTACCATAACTTAA,0.0727,0.0866,-0.0013,1.28,0.0718,1.73,1.71,1.63,0.0526,0.657,4.76,4.68,0.663,0.792,0.579,0.391,0.295,0.706,-0.0469,1.09
AGTCAAAGTTCATCTAGGTAACGTAAGATATGCT,6.73,6,5.07,3.62,1.73,4.84,6.6,6.14,3.3,5.53,1.19,3.69,1.19,1.17,3.13,5,7.49,3.72,2,5.01
ACAGACAGGTGAGTGAAGGTAACTCATCTGGACG,0.0966,-0.0411,-0.402,-0.512,-0.306,-0.155,0.684,0.0954,0.12,-0.143,0.0887,0.393,0.131,-0.119,-1.01,-0.3,-0.565,0.0538,-0.677,0.49
ACAGACAGGTGTGTGAAGGTAACTCAGCTGGACG,0.0191,-0.00303,-0.46,-0.618,-0.921,-0.347,0.522,-0.0357,-0.212,-0.375,-0.215,-0.0763,-0.159,-0.168,-0.299,-0.399,-0.457,-0.395,-0.0972,-0.265
TCTTGTAGATCAATAGAGGTGAAGAAAGTGCGCT,1.02,0.833,-0.122,0.533,-0.232,1.5,0.0312,1.72,2.84,2.21,2.33,1.64,0.582,1.07,-0.35,1.52,-0.318,1.28,0.328,0.777
CCTACTGGGCCATCAGGTCATTGGTATCAACGTT,1.47,1.25,1.08,1.78,-0.424,2.91,2.98,3.68,1.17,2.79,4.05,5.2,-1.01,-0.269,1.09,1.67,0.395,2.04,-0.0401,2.25
CCTACTTGGCCAAAAAGGTCATTGATGCCGATAA,4.39,4.79,3.93,4.61,1.27,4.7,1.74,3.04,0.755,1.87,1.07,1.98,0.866,0.465,4.5,4.93,2.68,5.78,3.1,3.99
CCGACTCGGGCAGAAAGGTTACCATACCATCCGG,0.546,0.698,-0.128,0.841,-0.536,1.97,1.41,2.44,0.663,1.76,-0.0361,0.238,-1.52,-1.19,0.529,0.674,-0.293,1.33,-0.25,1.74
ACTCGGAGGACAAAGGTCAGATCTACGCCAGTGA,4.14,4.18,1.82,3.46,1,4.65,7.02,6.8,5.45,6.92,0.776,3.13,0.263,-0.358,2.46,3.86,0.325,4.45,1.42,4.33
TAGCGTAGGTCATTGGGCCAGTATAGTACGCATC,4.93,3.92,0.617,2.84,0.375,4.15,3.75,3.91,1.25,2.52,1.8,3.26,0.193,-0.343,1.85,2.07,-0.335,2.36,-0.0783,3.74
ATCTCTAGGTAAGACTCATTTCAGTGAAGAACGC,0.503,0.373,0.526,0.488,0.888,-0.0236,0.0953,0.265,0.363,0.295,2.23,1.3,0.559,1.36,1.13,-0.0936,0.605,0.211,1.77,0.27
TCTGCTAGGTCAGTTGTTCAGCTAACGAGCTGCC,0.697,0.0799,-0.424,0.213,0.398,1,-0.335,1.24,1.28,1.21,2.38,2.46,-0.0117,0.257,-0.0463,0.0123,-1.04,0.419,-1.19,3.15
CCGACTGGGGAAAGGTTACCATAACGCACAGCCA,0.564,1.86,0.0866,1.75,-0.554,2.76,2.69,3.64,1.61,3.26,0.181,0.852,-0.712,-0.726,1.01,1.26,0.0491,1.9,0.439,1.74
GTACCAAGGTGAATAGGTCGTTGAGGAGTAGGCG,0.778,0.909,0.0544,0.533,-0.56,2.32,1.22,1.67,0.113,1.14,1.82,2.41,-0.447,-0.52,1.24,0.61,0.0954,1.74,0.334,1.99
CTCGAAAGGTCCGTTGAGGTGAGTATACGGATAA,0.973,-0.377,-0.421,-0.34,-0.666,0.249,-0.102,0.101,-0.184,-0.198,-0.499,0.457,0.113,-0.18,-0.594,0.156,-0.14,0.322,-0.439,1.12
CCGACTGGGGAAGAAAGGTTACCATACCATCCGG,0.169,0.579,-0.0766,0.683,-0.64,2.22,1.84,3.17,1.15,2.6,-0.325,0.33,-0.996,-0.95,0.579,0.747,-0.0818,1.3,0.0486,1.23
CCTTACGGGTCACTCCCGGTTATAGCATCGGAGT,4.78,7.33,2,4.66,0.279,4.23,2.63,3.52,0.522,2.33,2.29,3.2,-0.351,0.418,2.11,3.32,0.36,3.34,1.06,3.65
TCAGACAGGTGAAGATAACTCAGGTACGCAGTCG,0.856,0.897,0.162,1.04,-0.112,1.39,1.09,2.31,3.92,2.92,2.79,0.984,0.555,0.567,0.861,0.46,0.241,0.891,0.4,1.1
CCGAGTAGGTTATGGGGCATTCAAGCAACGGTGA,0.071,0.506,-0.128,0.732,0.278,2.1,3.82,4.64,2.45,4.67,3.32,3.2,-0.98,0.0415,1.36,-0.0285,-0.292,0.26,-0.114,1.08
CCTAGCAGGCCAATCTGGGTCCCTCAAGGCTTGA,-0.114,-0.609,-0.704,-0.838,-1.11,-0.178,-0.823,-0.653,-1.08,-0.919,1.13,0.925,-1.33,-1.81,-1.12,-0.641,-0.809,-0.522,-0.809,0.0212
TCATTTAGGTAAAGGTGAAAGTCGAACGATATGA,1.18,1.46,-0.167,1.52,0.32,3.21,3.2,4.48,4.39,4.9,3.05,3.75,1.29,2.17,1.2,1.35,0.193,1.92,1.42,2.05
